From ChEMBL document CHEMBL3988442, “University of Dundee, Small-Polar-MMV Screening Library” (2021)
For some assays here: Entries with a potency or affinity are not part of this list.

Columns and labels:
Set-up in all cases: scale not given: direction of the effect not stated beside the values
[1] = target: Protein translocase subunit SecA (Escherichia coli (strain K12)) (UniProt P10408); test: Assay to Identify E. coli SecA ATPase Inhibitors; assay type: functional; conditions: 30 µM
[2] = target: T1, Ubiquitin-activating enzyme e1, putative (Leishmania donovani (strain BPK282A1)) (UniProt E9BSI1); test: Leishmania donovani Ubiquitin Activating Enzyme (LdE1); assay type: functional; conditions: 30 µM
T1 sequence (whole entry): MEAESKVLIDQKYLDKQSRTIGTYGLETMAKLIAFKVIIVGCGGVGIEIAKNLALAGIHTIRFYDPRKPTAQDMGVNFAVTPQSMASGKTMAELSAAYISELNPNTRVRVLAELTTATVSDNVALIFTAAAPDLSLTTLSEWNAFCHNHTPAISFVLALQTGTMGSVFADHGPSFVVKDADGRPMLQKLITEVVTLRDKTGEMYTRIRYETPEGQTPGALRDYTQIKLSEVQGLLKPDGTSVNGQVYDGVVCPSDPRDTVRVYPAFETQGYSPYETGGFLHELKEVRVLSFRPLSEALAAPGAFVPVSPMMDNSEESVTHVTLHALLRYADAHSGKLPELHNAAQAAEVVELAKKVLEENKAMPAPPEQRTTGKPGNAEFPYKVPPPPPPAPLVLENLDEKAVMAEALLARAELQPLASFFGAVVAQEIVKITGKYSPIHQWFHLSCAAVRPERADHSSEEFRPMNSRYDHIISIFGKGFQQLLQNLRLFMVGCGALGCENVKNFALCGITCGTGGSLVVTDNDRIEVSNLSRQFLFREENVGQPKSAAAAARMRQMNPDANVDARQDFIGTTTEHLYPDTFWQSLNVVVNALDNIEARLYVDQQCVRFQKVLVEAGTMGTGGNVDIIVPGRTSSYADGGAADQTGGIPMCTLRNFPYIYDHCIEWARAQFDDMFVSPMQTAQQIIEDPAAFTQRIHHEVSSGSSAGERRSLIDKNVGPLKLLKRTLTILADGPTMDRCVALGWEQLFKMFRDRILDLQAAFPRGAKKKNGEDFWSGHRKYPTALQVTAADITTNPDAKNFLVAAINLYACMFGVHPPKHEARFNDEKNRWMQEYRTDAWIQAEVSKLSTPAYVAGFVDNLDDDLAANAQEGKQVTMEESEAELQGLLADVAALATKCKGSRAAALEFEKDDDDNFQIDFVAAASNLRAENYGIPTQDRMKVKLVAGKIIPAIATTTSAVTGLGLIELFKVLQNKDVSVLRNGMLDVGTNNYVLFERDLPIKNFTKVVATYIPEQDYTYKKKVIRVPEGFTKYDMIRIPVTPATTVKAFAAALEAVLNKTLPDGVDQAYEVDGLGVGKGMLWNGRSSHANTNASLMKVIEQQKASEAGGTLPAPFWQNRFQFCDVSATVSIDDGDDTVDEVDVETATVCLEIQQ

[3] = target: AMP-activated protein kinase, AMPK (Homo sapiens) (UniProt P54646+O43741+P54619+Q9UGJ0+Q9Y478+Q13131+Q9UGI9); test: AMP-dependent Kinase enzyme assay. An in vitro enzyme assay that detects ADP turnover that is directly proportional to AMPK activity. This uses naive AMPK that is activated during the assay with MK-8722; assay type: functional; conditions: 30 µM
[4] = target: Sialic acid-binding Ig-like lectin 9 (Homo sapiens) (UniProt Q9Y336); test: Hs-Siglec9 ALPHAscreen SOP 20170721; conditions: 10 µM
[5] = test system: Trypanosoma cruzi; test: Trypanosoma cruzi phosphomannomutase and mannose-1-phosphate guanylyltransferase assay; assay type: functional; conditions: 10 µM
[6] = target: T2, Arginase-2, mitochondrial (Homo sapiens) (UniProt P78540); test: in vitro enzyme assay to detect the production of urea directly proportional to the activity of Arginase II; assay type: functional; conditions: 33.3 µM; further: in the data most compounds retested in dose-response had high values
T2 sequence (whole entry): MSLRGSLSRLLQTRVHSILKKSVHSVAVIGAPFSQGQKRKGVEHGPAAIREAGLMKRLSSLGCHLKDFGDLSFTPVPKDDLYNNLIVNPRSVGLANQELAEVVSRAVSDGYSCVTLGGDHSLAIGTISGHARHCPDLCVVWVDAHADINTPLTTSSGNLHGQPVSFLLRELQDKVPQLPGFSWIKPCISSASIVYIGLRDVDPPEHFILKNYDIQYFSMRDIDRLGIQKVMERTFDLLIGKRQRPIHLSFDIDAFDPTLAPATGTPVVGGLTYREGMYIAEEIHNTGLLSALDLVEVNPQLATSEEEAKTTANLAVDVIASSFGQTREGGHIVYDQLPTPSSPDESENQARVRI

[7] = target: T3, Proteasome subunit beta (Trypanosoma cruzi) (UniProt O96673); test: Trypanosoma cruzi proteasome chymotrypsin-like activity (TcProtChymo) assay.; further: in the data most compounds retested in dose-response had high values; assay type: functional; conditions: 9.37 µM
T3 sequence (whole entry): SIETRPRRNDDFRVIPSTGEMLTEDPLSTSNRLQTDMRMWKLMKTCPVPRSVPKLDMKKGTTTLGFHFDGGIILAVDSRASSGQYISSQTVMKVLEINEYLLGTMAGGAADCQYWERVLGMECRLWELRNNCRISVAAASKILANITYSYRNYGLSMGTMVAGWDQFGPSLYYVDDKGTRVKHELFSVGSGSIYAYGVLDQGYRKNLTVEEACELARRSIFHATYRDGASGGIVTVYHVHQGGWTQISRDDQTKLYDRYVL

[8] = species on record: Homo sapiens; test: To identify inhibition of the IFN signalling (Jak-Stat) pathway via expression of an eGFP reporter gene under the control of an IFN-stimulated response element (ISRE) containing MxA promoter.; assay type: functional; conditions: 30 µM
[9] = target: T4, Tyrosyl-tRNA synthetase, putative (Trypanosoma cruzi (strain CL Brener)) (UniProt Q4DSP6); test: Trypanosoma cruzi tyrosyl tRNA synthetase (TcYRS) _High Tyrosine SOP; assay type: functional; conditions: 30 µM; further: in the data most compounds retested in dose-response had high values
T4 sequence (whole entry): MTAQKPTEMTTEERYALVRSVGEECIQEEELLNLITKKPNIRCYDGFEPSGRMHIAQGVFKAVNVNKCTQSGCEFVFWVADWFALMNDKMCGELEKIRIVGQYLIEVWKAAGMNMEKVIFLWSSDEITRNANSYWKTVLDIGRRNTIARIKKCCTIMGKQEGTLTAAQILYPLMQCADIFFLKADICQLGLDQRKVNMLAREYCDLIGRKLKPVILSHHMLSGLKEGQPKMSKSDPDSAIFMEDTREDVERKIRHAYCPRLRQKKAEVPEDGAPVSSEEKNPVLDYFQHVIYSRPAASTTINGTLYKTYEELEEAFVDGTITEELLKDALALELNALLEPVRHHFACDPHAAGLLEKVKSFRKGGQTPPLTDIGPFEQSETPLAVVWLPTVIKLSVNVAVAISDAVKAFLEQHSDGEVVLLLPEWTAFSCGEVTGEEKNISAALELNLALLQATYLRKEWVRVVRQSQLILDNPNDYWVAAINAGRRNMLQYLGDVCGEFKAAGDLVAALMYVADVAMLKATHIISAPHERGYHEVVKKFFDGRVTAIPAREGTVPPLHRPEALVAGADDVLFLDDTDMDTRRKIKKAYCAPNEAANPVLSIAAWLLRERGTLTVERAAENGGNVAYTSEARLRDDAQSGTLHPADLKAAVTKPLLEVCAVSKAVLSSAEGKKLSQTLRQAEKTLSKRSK

[10] = target: T4, Tyrosyl-tRNA synthetase, putative (Trypanosoma cruzi (strain CL Brener)); test: Trypanosoma cruzi tyrosyl tRNA synthetase (TcYRS) SOP; assay type: functional; conditions: 30 µM
[11] = target: Chromo domain-containing protein 1 (Saccharomyces cerevisiae (strain ATCC 204508 / S288c) (Baker's yeast)) (UniProt P32657); test: ScCHD-1 Enzyme Inhibition Assay; assay type: functional; conditions: 30 µM; further: in the data most compounds retested in dose-response had high values
Sequence of Chromo domain-containing protein 1 (Saccharomyces cerevisiae (strain ATCC 204508 / S288c) (Baker's yeast)) (P32657 whole entry, the tested form may be a part): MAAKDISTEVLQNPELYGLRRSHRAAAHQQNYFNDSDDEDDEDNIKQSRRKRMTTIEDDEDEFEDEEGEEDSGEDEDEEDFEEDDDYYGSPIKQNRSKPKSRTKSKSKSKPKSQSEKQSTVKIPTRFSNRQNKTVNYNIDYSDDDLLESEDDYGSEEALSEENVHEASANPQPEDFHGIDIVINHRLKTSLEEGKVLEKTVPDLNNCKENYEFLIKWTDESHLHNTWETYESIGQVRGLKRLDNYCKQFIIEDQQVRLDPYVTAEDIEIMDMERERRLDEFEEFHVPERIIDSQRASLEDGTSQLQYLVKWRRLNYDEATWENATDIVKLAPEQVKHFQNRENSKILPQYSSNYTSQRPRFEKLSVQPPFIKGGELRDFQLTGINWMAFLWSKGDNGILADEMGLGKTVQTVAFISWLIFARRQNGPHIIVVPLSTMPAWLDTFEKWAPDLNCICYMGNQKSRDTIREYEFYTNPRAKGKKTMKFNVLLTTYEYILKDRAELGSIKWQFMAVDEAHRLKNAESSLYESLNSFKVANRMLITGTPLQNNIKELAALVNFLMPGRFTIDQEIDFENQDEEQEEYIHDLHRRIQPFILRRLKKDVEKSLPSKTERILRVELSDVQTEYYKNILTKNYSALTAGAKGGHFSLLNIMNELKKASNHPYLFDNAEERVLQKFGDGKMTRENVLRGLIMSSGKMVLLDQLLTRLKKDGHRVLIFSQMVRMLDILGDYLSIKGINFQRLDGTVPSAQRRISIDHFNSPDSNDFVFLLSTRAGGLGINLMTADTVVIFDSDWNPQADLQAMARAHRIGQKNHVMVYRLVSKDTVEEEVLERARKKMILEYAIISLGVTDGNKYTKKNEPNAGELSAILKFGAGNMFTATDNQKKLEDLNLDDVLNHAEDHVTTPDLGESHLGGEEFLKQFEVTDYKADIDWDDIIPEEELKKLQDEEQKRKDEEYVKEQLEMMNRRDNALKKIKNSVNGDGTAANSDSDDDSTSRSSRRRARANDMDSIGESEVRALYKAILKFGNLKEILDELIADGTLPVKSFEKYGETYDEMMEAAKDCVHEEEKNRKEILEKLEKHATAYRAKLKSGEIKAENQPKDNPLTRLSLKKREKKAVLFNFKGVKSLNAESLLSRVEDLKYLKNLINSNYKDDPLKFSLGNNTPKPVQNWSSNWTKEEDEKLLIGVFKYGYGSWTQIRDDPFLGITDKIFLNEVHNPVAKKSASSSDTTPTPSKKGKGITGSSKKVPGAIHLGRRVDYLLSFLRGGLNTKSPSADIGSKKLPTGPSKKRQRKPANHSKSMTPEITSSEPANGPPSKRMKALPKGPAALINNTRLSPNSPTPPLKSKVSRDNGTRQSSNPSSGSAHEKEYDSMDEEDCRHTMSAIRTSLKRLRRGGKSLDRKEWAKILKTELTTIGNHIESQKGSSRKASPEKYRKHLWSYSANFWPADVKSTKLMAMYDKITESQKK

Sequence of Sialic acid-binding Ig-like lectin 9 (Homo sapiens) (Q9Y336 whole entry): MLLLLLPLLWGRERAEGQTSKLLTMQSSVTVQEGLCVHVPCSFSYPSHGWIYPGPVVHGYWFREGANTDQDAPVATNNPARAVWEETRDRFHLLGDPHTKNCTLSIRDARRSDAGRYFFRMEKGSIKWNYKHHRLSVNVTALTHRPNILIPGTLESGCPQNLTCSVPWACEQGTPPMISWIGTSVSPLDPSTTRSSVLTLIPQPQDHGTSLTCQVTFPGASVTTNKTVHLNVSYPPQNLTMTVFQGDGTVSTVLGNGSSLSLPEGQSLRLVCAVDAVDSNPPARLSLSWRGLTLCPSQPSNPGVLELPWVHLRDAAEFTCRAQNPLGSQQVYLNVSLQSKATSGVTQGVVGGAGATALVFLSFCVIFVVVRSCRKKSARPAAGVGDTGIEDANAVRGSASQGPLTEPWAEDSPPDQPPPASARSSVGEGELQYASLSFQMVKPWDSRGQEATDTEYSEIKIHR
Sequence of Protein translocase subunit SecA (Escherichia coli (strain K12)) (P10408 whole entry): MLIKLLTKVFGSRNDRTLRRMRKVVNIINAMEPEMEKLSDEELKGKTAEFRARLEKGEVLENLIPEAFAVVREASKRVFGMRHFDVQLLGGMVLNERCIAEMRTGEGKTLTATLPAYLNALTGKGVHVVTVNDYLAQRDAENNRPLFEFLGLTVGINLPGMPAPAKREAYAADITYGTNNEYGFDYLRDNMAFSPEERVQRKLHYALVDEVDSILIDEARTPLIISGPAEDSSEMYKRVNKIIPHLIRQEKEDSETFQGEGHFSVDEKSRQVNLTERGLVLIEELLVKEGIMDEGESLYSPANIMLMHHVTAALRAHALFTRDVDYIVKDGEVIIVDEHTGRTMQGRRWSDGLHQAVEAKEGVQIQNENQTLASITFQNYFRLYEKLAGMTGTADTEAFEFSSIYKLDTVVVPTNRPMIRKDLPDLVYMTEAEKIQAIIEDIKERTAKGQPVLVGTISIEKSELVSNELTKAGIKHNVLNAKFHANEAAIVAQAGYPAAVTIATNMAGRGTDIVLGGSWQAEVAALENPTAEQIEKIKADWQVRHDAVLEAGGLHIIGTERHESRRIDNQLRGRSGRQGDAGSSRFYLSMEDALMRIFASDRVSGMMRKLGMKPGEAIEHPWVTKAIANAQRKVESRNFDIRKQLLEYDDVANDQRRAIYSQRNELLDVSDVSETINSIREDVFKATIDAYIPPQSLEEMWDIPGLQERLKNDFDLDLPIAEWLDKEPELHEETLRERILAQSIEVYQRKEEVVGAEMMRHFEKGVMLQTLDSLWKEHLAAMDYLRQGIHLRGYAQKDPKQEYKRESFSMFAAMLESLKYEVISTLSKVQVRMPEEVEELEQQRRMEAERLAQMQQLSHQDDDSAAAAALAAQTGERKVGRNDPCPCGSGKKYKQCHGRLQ

Row | Structure (SMILES) | Percent Effect [1] | Percent Effect [2] | Percent Effect [3] | Percent Effect [4] | Percent Effect [5] | Percent Effect [6] | Percent Effect [7] | Percent Effect [8] | Percent Effect [9] | Percent Effect [10] | Percent Effect [11]
1 | CC(CN1CCOCC1)NCC1CCN(c2cnn(C)c(=O)c2)CC1 (stereo unspecified) | -4.77% | -1.39% | -4.64% | 1.85% | -1.85% | -0.883% | 4.21% | -10.4% | 0% | -10.3% | 1.95%
2 | Cc1ccc(-c2cn[nH]c2C2CCCN(c3nccc(N)n3)C2)cc1 (stereo unspecified) | -2.69% | 20.8% | 46.7% | 15.4% | 5.15% | -1.77% | 25.6% | 37.1% | 7.37% | 20.5% | 3.03%
3 | CN1CCN(Cc2cn3c(n2)CN(C(=O)N2CCOCC2)CC3)CC1 | -6.56% | 5.2% | 1.33% | 22.1% | 3.25% | -5.52% | 0.499% | -12.5% | 4.3% | 11.1% | 0.336%
4 | COCc1cccc(C(=O)N2CCCCC2c2nccs2)c1 (stereo unspecified) | -2.42% | -2.7% | -6.81% | -4.58% | 5.75% | 2.81% | 7.75% | -4.26% | 3.45% | 3.7% | -4.87%
5 | CC(=O)Nc1cc(C(=O)N2CCOCC2c2ccc(C)o2)ccc1F (stereo unspecified) | -3.55% | 2.67% | -3.55% | -1.06% | -2.43% | -1.04% | 4.18% | -20.8% | 0.546% | 3.7% | 1.78%
6 | O=C(Nc1cc(C(F)(F)F)c[nH]c1=O)c1ccco1 | -2.24% | -2.63% | 19.1% | 5.92% | 0.28% | -15.5% | 10.9% | -15.5% | 6.4% | 6.17% | 0.552%
7 | CN(Cc1nccn1CC(F)(F)F)C(=O)c1cccc(C#N)c1 | -3.37% | -2.63% | 6.05% | 3.82% | -3.21% | -4.73% | 3.74% | -14.9% | 3.19% | 5.2% | 13.6%
8 | CC(C)c1nnc(CN2CCCC2Cn2cncn2)o1 (stereo unspecified) | -4.03% | 18.2% | -9.21% | 3.1% | 5.99% | 3.92% | 10.3% | -4.77% | 6.8% | 24.4% | -9.98%
9 | CN(C)c1ncc(-c2cc(C(=O)O)n(CC3CC3)c2)cn1 | -1.6% | -2.7% | 5.47% | -3.4% | 1.95% | -0.833% | 7.69% | 7.22% | 5.94% | -3.66% | -8.88%
10 | O=C(NCc1ccoc1)Nc1ccc(CN2CCOC2=O)cc1 | -4.58% | 1.39% | 6.74% | -4.22% | -6.12% | 0% | 15.1% | 24.8% | 0% | -5.13% | -2.04%
11 | COCCNC(=O)[C@H]1CN(Cc2nccs2)C[C@H]2OCC[C@@H]12 | -3.36% | 16.4% | -2.81% | 11.4% | 3.17% | 2.4% | 6.25% | 15.8% | 5.21% | 1.24% | -0.333%
12 | Cc1cccc(CN2C(=O)CO[C@@H]3CN(CCO)C[C@H]32)c1 | 1.05% | 10.8% | -5.9% | -3.44% | 4.88% | 26.2% | 12.1% | 10.1% | 6.93% | 8.54% | 1.31%
13 | CC(NC(=O)CCCOc1ccccc1Cl)c1ccncc1 (stereo unspecified) | -5.33% | 0% | 2.41% | 0.805% | -8.42% | -2.27% | 6.39% | 27.7% | -2.15% | 2.5% | 110%
14 | COCCN(CCc1ccccc1)Cc1nc2c(cnn2C)c(=O)[nH]1 | -1.78% | 13.5% | 1.09% | 15.2% | 1.04% | -2.81% | -0.36% | -11.6% | 7.39% | 18.5% | -9.44%
15 | CC(=O)N1CCN(C(=O)CCOc2ccc(C(C)C)cc2)CC1 | -2.33% | 7.89% | 5.03% | 10.9% | -2.26% | 2.3% | 14.4% | 0.908% | 5.39% | 4.88% | -1.04%
16 | Cc1nn(C)c(C)c1NC(=O)CCn1ncc2c(C)cccc21 | -5.82% | 7.79% | 1.49% | 9.37% | 2.85% | 9.65% | 13.3% | 5.45% | 6.45% | 13.6% | 41.5%
